# PubChem BioAssay (EPA / NIEHS)
# Results filed as inconclusive are left out. The source made the active and inactive calls. How the source made its calls: active means hit-call score of the fitted dose curve at least 0.9, where 1 is the maximum; inconclusive means response in the unintended direction; inactive means score below 0.9.
# How the values were obtained:
# [1] = target: human Phosphodiesterase 4A1 (PDE4A1), PDE4A (gene 5141) (UniProt P27815); experiment: NVS_ENZ_hPDE4A1: NovaScreen (NVS) Enzymatic Assay for human Phosphodiesterase 4A1 (PDE4A1) (AID 2283191)
# Outline: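 Cell-free recombinant human PDE4A1 with fluorescent substrate; product separated by electrophoretic mobility shift, 1 h. Screened at 25 uM, then up to 50 uM in concentration-response; loss of signal fitted against DMSO.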
# [2] = target: human Phosphodiesterase 5 (PDE5), PDE5A (gene 8654) (UniProt O76074); experiment: NVS_ENZ_hPDE5: NovaScreen (NVS) Enzymatic Assay for human Phosphodiesterase 5 (PDE5) (AID 2283194)
# Outline: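 Recombinant human PDE5 with specific substrate, read 1 h after dosing by fluorescence with electrophoretic mobility-shift separation of substrate and product. Initial single-concentration duplicate screen at 25 uM, actives followed in concentration series; loss of activity versus DMSO.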
# [3] = target: human Matrix Metalloproteinase-9 (MMP9), MMP9 (gene 4318) (UniProt P14780); experiment: NVS_ENZ_hMMP9: NovaScreen (NVS) Enzymatic Assay for human Matrix Metalloproteinase-9 (MMP9) (AID 2283190);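 further: cell-free recombinant MMP9 protease activity read by fluorescent substrate signal; active means inhibition seen as loss of fluorescence signal versus DMSO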
# Outline: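 Inhibition was scored as loss of fluorescence signal against DMSO controls. The recombinant protease was exposed to chemicals for 1 hour before reading; initial testing used 25 uM in duplicate.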
# [4] = target: human Matrix Metalloproteinase-3 (MMP3), MMP3 (gene 4314) (UniProt P08254); experiment: NVS_ENZ_hMMP3: NovaScreen (NVS) Enzymatic Assay for human Matrix Metalloproteinase-3 (MMP3) (AID 2283185)
# Outline: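 Cell-free recombinant human MMP3 activity, fluorescence intensity read 1 h after dosing. Primary screen duplicate at 25 uM, actives retested in concentration series; loss of signal vs DMSO baseline.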
# [5] = target: cAMP-dependent protein kinase catalytic subunit alpha (Homo sapiens) (UniProt P17612); experiment: NVS_ENZ_hPKA: NovaScreen (NVS) Enzymatic Assay for human Protein Kinase A (PKA) (AID 2283192)
# Outline: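 Recombinant human PKA with specific fluorescent substrate, product separated by electrophoretic mobility shift, read 1 h after dosing. Primary screen at 25 uM in duplicate; actives then run in concentration-response up to 50 uM, activity relative to DMSO.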
# [6] = target: human Protein Phosphatase, Mg2+/Mn2+ Dependent 1A (PPM1A), PPM1A (gene 5494) (UniProt P35813); experiment: NVS_ENZ_hPPM1A: NovaScreen (NVS) Enzymatic Assay for human Protein Phosphatase, Mg2+/Mn2+ Dependent 1A (PPM1A) (AID 2283198)
# Outline: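 Cell-free recombinant PPM1A phosphatase assay with fluorescent substrate, read 1 h after dosing by electrophoretic mobility shift. Chemicals screened in duplicate at 25 uM, then in concentration-response up to 50 uM; loss of activity versus DMSO.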
# [7] = target: Serine/threonine-protein phosphatase PP1-alpha catalytic subunit (Homo sapiens) (UniProt P62136); experiment: NVS_ENZ_hPPP1CA: NovaScreen (NVS) Enzymatic Assay for human Protein Phosphatase 1 Aatalytic subunit Alpha (PPP1CA) (AID 2283200)
# Outline: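 Recombinant enzyme activity read by fluorescence with electrophoretic mobility shift separating substrate from product, 1.33 h after dosing; loss of signal vs DMSO baseline. Primary screen in duplicate at 25 uM; actives retested in concentration-response up to 50 uM.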
# [8] = target: human Protein Tyrosine Phosphatase Non-receptor Type 4 (PTPN4), PTPN4 (gene 5775) (UniProt P29074); experiment: NVS_ENZ_hPTPN4: NovaScreen (NVS) Enzymatic Assay for human Protein Tyrosine Phosphatase Non-receptor Type 4 (PTPN4) (AID 2283208)
# Outline: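 Cell-free assay of PTPN4 expressed in Sf9 cells, using a fluorescent substrate with product separated by mobility shift; read 1.33 h after dosing. Single-point screen at 25 uM, then concentration-response up to 50 uM. Loss of signal relative to DMSO.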
# [9] = target: human Protein Tyrosine Phosphatase Non-receptor Type 9 (PTPN9), PTPN9 (gene 5780) (UniProt P43378); experiment: NVS_ENZ_hPTPN9: NovaScreen (NVS) Enzymatic Assay for human Protein Tyrosine Phosphatase Non-receptor Type 9 (PTPN9) (AID 2283209)
# Outline: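 Sf9-expressed enzyme in a cell-free assay, fluorescence read 1.33 h after dosing with mobility-shift separation of substrate and product. Tested at 25 uM in duplicate, then up to 50 uM; signal loss versus DMSO.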
# [10] = target: human Protein Tyrosine Phosphatase Receptor Type F (PTPRF), PTPRF (gene 5792) (UniProt P10586); experiment: NVS_ENZ_hPTPRF: NovaScreen (NVS) Enzymatic Assay for human Protein Tyrosine Phosphatase Receptor Type F (PTPRF) (AID 2283213)
# Outline: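 Cell-free fluorescence enzyme assay with recombinant protein and substrate; product separated by electrophoretic mobility shift. Read 1 h after dosing, single 25 uM duplicate screen, then concentration-response up to 50 uM; loss of signal vs DMSO.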
# [11] = target: human Mitogen- and Stress-activated Protein Kinase-1 (Msk1), RPS6KA5 (gene 9252) (UniProt O75582); experiment: NVS_ENZ_hMsk1: NovaScreen (NVS) Enzymatic Assay for human Mitogen- and Stress-activated Protein Kinase-1 (Msk1) (AID 2283187)
# Outline: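 Recombinant kinase with fluorescent substrate; product separated by electrophoretic mobility shift, read 1 h after dosing. Screened in duplicate at 25 uM; hits (e.g. ≥30% inhibition) tested in concentration–response up to 50 uM. DMSO baseline.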
# [12] = target: human Phosphoinositide 3-kinase alpha (PI3Ka), PIK3CA (gene 5290) (UniProt P42336); experiment: NVS_ENZ_hPI3Ka: NovaScreen (NVS) Enzymatic Assay for human Phosphoinositide 3-kinase alpha (PI3Ka) (AID 2283196)
# Outline: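 Chemicals were first screened at 25 uM in duplicate, then hits were run as concentration series up to 50 uM. Enzyme activity was measured by fluorescence after mobility-shift separation, with loss of signal relative to DMSO taken as activity.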
# [13] = target: Tyrosine-protein phosphatase non-receptor type 11 (Homo sapiens) (UniProt Q06124); experiment: NVS_ENZ_hPTPN11: NovaScreen (NVS) Enzymatic Assay for human Protein Tyrosine Phosphatase Non-receptor Type 11 (PTPN11) (AID 2283202)
# Outline: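 Recombinant human PTPN11 activity on a fluorescent substrate, with substrate/product separated by electrophoretic mobility shift; read 0.5 h after dosing, loss of signal vs DMSO. Duplicate 25 uM screen, then concentration-response up to 50 uM.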
# [14] = target: Tyrosine-protein phosphatase non-receptor type 12 (Homo sapiens) (UniProt Q05209); experiment: NVS_ENZ_hPTPN12: NovaScreen (NVS) Enzymatic Assay for human Protein Tyrosine Phosphatase Non-receptor Type 12 (PTPN12) (AID 2283204)
# Outline: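 Single-concentration duplicates (25 uM) preceded singleton concentration-response up to 50 uM for chemicals passing threshold. Cell-free recombinant PTPN12 activity was read 1.33 h after dosing via fluorescence after mobility-shift separation; loss of signal versus DMSO.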
# [15] = target: Tyrosine-protein phosphatase non-receptor type 13 (Homo sapiens) (UniProt Q12923); experiment: NVS_ENZ_hPTPN13: NovaScreen (NVS) Enzymatic Assay for human Protein Tyrosine Phosphatase Non-receptor Type 13 (PTPN13) (AID 2283205)
# Outline: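 Cell-free assay of recombinant human PTPN13 with a fluorescent substrate, product separated by electrophoretic mobility shift and read 0.5 h after dosing. Primary screen at 25 uM in duplicate, then concentration-response up to 50 uM. Loss of signal fitted against DMSO.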
# [16] = target: human Protein Tyrosine Phosphatase Non-receptor Type 6 (PTPN6), PTPN6 (gene 5777) (UniProt P29350); experiment: NVS_ENZ_hPTPN6: NovaScreen (NVS) Enzymatic Assay for human Protein Tyrosine Phosphatase Non-receptor Type 6 (PTPN6) (AID 2283210)
# Outline: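 Cell-free assay with recombinant PTPN6 expressed in SF9 cells, fluorescent substrate, product separated from substrate by electrophoretic mobility shift; read 1.33 hours after dosing. Primary screen in duplicate at 25 uM, actives retested in concentration series; DMSO baseline.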
# [17] = target: Tyrosine-protein phosphatase non-receptor type 14 (Homo sapiens) (UniProt Q15678); experiment: NVS_ENZ_hPTPN14: NovaScreen (NVS) Enzymatic Assay for human Protein Tyrosine Phosphatase Non-receptor Type 14 (PTPN14) (AID 2283206)
# Outline: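 Cell-free recombinant human PTPN14 with fluorescent substrate, read 0.5 h after dosing by fluorescence and electrophoretic mobility shift separating substrate from product. Primary screen at 25 uM in duplicate; hits run to 50 uM maximum; loss of signal versus DMSO.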
# [18] = target: human Phosphodiesterase 10 (PDE10), PDE10A (gene 10846) (UniProt Q9Y233); experiment: NVS_ENZ_hPDE10: NovaScreen (NVS) Enzymatic Assay for human Phosphodiesterase 10 (PDE10) (AID 2283195)
# Outline: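 PDE10A, cell-free; 1 h incubation; fluorescence intensity + electrophoretic mobility shift separating substrate/product; DMSO = baseline; 25 uM duplicate primary, CRC up to 50 uM.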
# human Matrix Metalloproteinase-3 (MMP3), MMP3 (gene 4314), sequence (P08254 whole entry, looked up): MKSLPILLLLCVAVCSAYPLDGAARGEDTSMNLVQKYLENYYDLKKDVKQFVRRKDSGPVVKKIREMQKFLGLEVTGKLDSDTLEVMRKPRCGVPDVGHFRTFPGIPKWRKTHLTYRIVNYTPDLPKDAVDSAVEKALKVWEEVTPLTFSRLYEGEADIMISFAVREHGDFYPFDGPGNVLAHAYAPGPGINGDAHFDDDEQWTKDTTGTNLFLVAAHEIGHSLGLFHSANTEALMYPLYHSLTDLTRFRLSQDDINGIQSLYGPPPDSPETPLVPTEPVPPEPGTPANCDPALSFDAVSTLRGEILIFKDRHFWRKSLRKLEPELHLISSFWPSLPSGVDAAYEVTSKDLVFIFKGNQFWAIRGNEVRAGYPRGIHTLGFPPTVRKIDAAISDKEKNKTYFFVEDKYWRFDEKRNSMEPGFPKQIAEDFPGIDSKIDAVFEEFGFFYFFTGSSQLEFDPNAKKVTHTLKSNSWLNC
# human Mitogen- and Stress-activated Protein Kinase-1 (Msk1), RPS6KA5 (gene 9252), sequence (O75582 whole entry, looked up): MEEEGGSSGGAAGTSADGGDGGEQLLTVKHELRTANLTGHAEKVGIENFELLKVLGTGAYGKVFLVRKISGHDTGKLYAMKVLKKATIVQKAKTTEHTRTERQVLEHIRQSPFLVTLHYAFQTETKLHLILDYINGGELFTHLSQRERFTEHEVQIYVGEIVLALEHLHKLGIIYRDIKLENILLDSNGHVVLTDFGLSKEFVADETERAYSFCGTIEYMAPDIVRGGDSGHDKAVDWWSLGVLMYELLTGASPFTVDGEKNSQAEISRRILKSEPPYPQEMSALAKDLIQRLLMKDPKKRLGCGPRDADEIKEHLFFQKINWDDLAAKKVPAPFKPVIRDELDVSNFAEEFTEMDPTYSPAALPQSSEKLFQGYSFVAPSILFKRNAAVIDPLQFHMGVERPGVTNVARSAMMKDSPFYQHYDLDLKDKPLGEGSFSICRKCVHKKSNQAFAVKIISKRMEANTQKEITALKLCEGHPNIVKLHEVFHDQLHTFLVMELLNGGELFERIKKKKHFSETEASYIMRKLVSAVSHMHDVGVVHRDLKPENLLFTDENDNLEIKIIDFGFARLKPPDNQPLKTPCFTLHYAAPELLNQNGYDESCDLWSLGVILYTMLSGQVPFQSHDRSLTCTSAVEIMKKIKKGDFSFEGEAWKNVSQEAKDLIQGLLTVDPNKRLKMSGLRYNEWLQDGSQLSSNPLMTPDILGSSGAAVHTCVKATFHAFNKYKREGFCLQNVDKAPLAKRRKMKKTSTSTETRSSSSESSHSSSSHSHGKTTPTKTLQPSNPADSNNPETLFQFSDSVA
# human Protein Tyrosine Phosphatase Non-receptor Type 9 (PTPN9), PTPN9 (gene 5780), sequence (P43378 whole entry, looked up): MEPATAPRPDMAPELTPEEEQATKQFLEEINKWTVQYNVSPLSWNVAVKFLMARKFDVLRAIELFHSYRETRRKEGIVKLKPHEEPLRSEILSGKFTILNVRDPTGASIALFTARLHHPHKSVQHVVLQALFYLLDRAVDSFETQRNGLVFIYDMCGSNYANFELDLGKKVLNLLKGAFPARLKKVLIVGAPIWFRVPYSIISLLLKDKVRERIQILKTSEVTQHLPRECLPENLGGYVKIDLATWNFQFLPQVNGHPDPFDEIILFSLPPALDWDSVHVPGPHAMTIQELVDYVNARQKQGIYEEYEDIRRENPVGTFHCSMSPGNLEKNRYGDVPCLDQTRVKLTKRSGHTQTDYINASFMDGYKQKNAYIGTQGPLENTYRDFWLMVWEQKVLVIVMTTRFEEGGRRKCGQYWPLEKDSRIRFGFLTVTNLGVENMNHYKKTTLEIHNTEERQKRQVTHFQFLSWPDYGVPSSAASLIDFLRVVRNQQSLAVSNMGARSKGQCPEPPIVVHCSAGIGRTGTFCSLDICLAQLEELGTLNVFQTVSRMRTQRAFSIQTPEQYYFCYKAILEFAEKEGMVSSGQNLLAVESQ
# human Phosphodiesterase 4A1 (PDE4A1), PDE4A (gene 5141), sequence (P27815 whole entry, looked up): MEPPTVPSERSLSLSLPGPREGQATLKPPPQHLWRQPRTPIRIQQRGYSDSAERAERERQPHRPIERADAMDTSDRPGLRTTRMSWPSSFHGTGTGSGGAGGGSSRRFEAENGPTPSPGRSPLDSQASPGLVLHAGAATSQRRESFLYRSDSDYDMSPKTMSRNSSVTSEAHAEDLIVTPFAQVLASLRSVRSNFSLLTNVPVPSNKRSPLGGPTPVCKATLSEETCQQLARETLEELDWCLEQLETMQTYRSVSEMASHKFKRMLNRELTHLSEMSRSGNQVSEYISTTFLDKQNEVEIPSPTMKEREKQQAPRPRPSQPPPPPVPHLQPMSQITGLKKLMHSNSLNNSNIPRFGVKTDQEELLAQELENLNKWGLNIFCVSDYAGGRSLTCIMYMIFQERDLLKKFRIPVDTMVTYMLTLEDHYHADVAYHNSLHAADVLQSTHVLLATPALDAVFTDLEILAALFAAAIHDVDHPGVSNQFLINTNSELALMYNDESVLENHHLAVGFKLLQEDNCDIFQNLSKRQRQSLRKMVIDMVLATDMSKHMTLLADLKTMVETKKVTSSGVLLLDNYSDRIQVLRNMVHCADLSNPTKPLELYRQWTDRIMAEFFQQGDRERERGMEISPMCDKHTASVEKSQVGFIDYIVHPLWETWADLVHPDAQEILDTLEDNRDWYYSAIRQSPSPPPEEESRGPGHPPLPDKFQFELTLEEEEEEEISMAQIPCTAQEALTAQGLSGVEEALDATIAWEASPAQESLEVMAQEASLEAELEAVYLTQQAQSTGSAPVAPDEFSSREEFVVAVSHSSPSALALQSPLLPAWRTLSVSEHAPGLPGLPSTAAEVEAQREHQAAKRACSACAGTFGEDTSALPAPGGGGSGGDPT
# human Matrix Metalloproteinase-9 (MMP9), MMP9 (gene 4318), sequence (P14780 whole entry, looked up): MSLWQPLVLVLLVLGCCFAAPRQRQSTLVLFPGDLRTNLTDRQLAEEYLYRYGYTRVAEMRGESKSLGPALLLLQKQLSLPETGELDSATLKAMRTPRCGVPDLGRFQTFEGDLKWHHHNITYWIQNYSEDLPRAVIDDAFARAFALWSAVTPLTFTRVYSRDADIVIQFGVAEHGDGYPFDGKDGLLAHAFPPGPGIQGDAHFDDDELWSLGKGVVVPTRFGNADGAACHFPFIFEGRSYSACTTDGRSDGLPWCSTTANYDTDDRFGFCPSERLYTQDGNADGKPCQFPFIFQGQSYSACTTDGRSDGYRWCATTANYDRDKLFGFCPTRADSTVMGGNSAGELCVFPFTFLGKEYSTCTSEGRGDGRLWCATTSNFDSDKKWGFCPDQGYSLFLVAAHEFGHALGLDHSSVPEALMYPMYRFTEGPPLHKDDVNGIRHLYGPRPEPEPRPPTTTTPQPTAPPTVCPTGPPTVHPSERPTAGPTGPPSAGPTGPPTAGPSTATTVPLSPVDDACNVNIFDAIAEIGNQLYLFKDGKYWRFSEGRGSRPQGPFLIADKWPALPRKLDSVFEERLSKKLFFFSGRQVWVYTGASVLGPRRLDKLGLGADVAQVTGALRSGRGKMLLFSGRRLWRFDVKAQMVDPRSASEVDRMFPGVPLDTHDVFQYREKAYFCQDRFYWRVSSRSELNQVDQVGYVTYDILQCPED
# human Protein Tyrosine Phosphatase Non-receptor Type 4 (PTPN4), PTPN4 (gene 5775), sequence (P29074 whole entry, looked up): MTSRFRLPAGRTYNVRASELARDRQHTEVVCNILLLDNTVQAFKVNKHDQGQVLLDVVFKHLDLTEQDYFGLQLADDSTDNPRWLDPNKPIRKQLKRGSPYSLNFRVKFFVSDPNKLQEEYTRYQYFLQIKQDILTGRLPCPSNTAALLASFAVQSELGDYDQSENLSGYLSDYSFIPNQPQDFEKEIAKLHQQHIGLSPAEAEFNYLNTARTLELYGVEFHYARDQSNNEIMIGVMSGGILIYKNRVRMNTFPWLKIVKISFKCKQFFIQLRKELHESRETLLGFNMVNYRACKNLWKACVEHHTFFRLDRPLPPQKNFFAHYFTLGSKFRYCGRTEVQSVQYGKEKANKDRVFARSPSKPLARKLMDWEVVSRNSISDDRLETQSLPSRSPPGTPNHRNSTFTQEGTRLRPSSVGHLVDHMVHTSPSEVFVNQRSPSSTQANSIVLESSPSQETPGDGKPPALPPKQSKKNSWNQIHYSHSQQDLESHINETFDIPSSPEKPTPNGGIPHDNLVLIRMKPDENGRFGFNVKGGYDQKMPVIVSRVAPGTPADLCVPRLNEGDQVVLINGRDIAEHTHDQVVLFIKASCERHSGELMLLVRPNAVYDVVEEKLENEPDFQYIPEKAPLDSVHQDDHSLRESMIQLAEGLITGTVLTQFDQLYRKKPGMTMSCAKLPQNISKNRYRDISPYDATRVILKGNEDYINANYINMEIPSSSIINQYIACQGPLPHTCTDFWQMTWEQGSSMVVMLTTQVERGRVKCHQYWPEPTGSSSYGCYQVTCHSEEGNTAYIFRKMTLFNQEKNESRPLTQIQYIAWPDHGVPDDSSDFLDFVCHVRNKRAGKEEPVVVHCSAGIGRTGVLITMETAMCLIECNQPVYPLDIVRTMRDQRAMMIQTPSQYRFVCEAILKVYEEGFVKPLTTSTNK
# human Protein Phosphatase, Mg2+/Mn2+ Dependent 1A (PPM1A), PPM1A (gene 5494), sequence (P35813 whole entry, looked up): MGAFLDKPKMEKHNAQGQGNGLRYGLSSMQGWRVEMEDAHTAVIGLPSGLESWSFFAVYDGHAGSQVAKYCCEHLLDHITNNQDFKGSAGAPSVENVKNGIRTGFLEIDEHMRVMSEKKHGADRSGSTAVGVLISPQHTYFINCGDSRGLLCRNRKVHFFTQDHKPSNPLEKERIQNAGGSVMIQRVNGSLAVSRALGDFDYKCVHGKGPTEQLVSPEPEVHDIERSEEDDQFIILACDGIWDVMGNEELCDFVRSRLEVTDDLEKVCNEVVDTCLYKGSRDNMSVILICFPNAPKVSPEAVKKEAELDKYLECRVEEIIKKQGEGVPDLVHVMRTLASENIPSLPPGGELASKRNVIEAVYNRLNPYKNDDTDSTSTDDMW
compound,measurement,setting,value
CC(=O)Oc1ccccc1C(=O)O,outcome,[1],inactive
same,outcome,[2],inactive
CCNc1cccc(C)c1,outcome,[3],inactive
COc1cc(C=O)ccc1O,AC50,[4],3.71 µM (active)
CN1CCN(Cc2cc(-c3ccc4[nH]c(=O)oc4c3)co2)[C@@H](c2ccc(F)cc2)C1,outcome,[4],inactive
O=C(OCCCCCOC(=O)c1ccccc1)c1ccccc1,outcome,[5],inactive
same,outcome,[6],inactive
same,outcome,[7],inactive
same,outcome,[8],inactive
same,outcome,[9],inactive
same,outcome,[10],inactive
CCCCc1ccc2c(n1)[C@@H](c1ccc(OC)cc1C[C@H](C)C(=O)O)[C@H](C(=O)O)[C@H]2c1ccc2c(c1)OCO2,AC50,[4],38.6 µM (active)
same,outcome,[3],inactive
CCc1c(C(=O)NN2CCCCC2)nn(-c2ccc(Cl)cc2Cl)c1-c1ccc(Br)cc1,outcome,[11],inactive
same,outcome,[2],inactive
same,outcome,[12],inactive
same,outcome,[13],inactive
same,outcome,[14],inactive
same,AC50,[15],0.0976 µM (active)
same,outcome,[9],inactive
same,outcome,[16],inactive
same,outcome,[10],inactive
NCCO,outcome,[11],inactive
same,outcome,[3],inactive
same,outcome,[5],inactive
same,outcome,[13],inactive
same,outcome,[14],inactive
same,outcome,[17],inactive
O=C(O)Cc1ccccc1Nc1c(Cl)cccc1Cl,outcome,[3],inactive
same,outcome,[16],inactive
CNCc1cc(F)ccc1Oc1ccc(Cl)c(Cl)c1,outcome,[1],inactive
same,outcome,[18],inactive
Nc1ccc2c(c1)C(=O)c1ccccc1C2=O,AC50,[4],31.6 µM (active)
same,outcome,[7],inactive
same,outcome,[8],inactive
CCCc1cc(=O)[nH]c(=S)[nH]1,AC50,[3],8.66 µM (active)
same,outcome,[15],inactive
CN[C@H]1CC[C@@H](c2ccc(Cl)c(Cl)c2)c2ccc(S(N)(=O)=O)cc21,outcome,[4],inactive
same,outcome,[6],inactive
Nc1ccccc1N,outcome,[3],inactive
same,AC50,[2],18.1 µM (active)
same,AC50,[9],9.86 µM (active)
CNC(=O)[C@H]1O[C@@H](n2cnc3c(NCc4cc(Cl)ccc4OCc4cc(C)no4)ncnc32)[C@H](O)[C@@H]1N,outcome,[4],inactive
same,AC50,[3],8.35 µM (active)
same,outcome,[5],inactive
same,outcome,[2],inactive
Cc1c(C(=O)O)c(O)cc2c1C(=O)c1c(O)c([C@@H]3O[C@H](CO)[C@@H](O)[C@H](O)[C@H]3O)c(O)c(O)c1C2=O,AC50,[3],4.45 µM (active)
same,outcome,[1],inactive
NCC1(Cc2noc(=O)[nH]2)CCCCC1,outcome,[4],inactive
same,outcome,[18],inactive
CC1=C(/C=C/C(C)=C/C=C/C(C)=C/CO)C(C)(C)CCC1,outcome,[11],inactive
same,outcome,[1],inactive
same,outcome,[2],inactive
COc1cc(S(=O)(=O)O)c(C)cc1N=Nc1c(O)ccc2cc(S(=O)(=O)O)ccc12,AC50,[4],19.2 µM (active)
O=C(N[C@@H](Cc1ccccc1)[C@@H](O)C(=O)N1C[C@@H](O)[C@@H](O)C1)c1cc2cc(Cl)ccc2[nH]1,outcome,[3],inactive
same,outcome,[1],inactive
same,outcome,[2],inactive
